Here are results for five molecules from ChEMBL document CHEMBL1157539, “Thousands of chemical starting points for antimalarial lead identification” (Nature, 2010).

What all share (type): functional
The test system of test [1] is Plasmodium falciparum. Briefly: GSK_TCMDC: Inhibition of Plasmodium falciparum 3D7 in whole red blood cells, using parasite LDH activity as an index of growth. Test compounds present at 2uM.
The test system of test [2] is Plasmodium falciparum. The test can be described thus: GSK_TCMDC: Inhibition of Plasmodium falciparum Dd2 in whole red blood cells, using parasite LDH activity as an index of growth. Test compounds present at 2uM.
The subject of another test is HepG2. Briefly: GSK_TCMDC: Percent inhibition of human HepG2 cell line. Test compounds present at 10uM.

Regarding `Cl.NC1=NC(CCc2ccccc2)N(c2ccc(Cl)cc2)C(N)=N1` (stereo not given), the Inhibition came out at 94% in the test on Plasmodium falciparum [1], 20% in the test on Plasmodium falciparum [2] and 2% in the test on HepG2.
As for `C=CCNC(=O)C(C)c1ccc2cc(OC)ccc2c1` (stereo not given), the Inhibition in the test with Plasmodium falciparum [1] is 92%; in the test with Plasmodium falciparum [2], 90%; in the test on HepG2, 4%.
For `Cc1cc(N[C@@H](CC(C)C)C(=O)NCCCOC(C)C)nc(NCCc2ccc(F)cc2)n1.O=C(O)C(F)(F)F`, in that order: 87%, 19% and 5%.
On the same counts, the results for `COc1ccc(-c2cnc(NCc3ccccc3)nc2)cc1CNC1CCN(C)CC1.O=C(O)C(F)(F)F` are 96%, 64% and 19%.
On the same counts, the results for `CS(=O)(=O)CCNCc1cccc(-c2ccc3c(Nc4cc(O)c(Cl)cc4F)ccnc3c2)c1` are 100%, 100% and 9%.
